KDM5B inh: KDM5B demethylase inhibition. KDM5B demethylase, FDH-coupled NADH fluorescence (FDH is formaldehyde dehydrogenase). actives 2.6% (n = 220,000). AID 1347165. Potency, µM (highest dose often 57.7 µM), most hits filed as inhibitors; active means well fitted inhibition curve with a large enough effect; further: 0% is about no effect; nearly all actives have a fitted effect of over 70% in size
Target sequence (Q9UGL1 whole entry, looked up): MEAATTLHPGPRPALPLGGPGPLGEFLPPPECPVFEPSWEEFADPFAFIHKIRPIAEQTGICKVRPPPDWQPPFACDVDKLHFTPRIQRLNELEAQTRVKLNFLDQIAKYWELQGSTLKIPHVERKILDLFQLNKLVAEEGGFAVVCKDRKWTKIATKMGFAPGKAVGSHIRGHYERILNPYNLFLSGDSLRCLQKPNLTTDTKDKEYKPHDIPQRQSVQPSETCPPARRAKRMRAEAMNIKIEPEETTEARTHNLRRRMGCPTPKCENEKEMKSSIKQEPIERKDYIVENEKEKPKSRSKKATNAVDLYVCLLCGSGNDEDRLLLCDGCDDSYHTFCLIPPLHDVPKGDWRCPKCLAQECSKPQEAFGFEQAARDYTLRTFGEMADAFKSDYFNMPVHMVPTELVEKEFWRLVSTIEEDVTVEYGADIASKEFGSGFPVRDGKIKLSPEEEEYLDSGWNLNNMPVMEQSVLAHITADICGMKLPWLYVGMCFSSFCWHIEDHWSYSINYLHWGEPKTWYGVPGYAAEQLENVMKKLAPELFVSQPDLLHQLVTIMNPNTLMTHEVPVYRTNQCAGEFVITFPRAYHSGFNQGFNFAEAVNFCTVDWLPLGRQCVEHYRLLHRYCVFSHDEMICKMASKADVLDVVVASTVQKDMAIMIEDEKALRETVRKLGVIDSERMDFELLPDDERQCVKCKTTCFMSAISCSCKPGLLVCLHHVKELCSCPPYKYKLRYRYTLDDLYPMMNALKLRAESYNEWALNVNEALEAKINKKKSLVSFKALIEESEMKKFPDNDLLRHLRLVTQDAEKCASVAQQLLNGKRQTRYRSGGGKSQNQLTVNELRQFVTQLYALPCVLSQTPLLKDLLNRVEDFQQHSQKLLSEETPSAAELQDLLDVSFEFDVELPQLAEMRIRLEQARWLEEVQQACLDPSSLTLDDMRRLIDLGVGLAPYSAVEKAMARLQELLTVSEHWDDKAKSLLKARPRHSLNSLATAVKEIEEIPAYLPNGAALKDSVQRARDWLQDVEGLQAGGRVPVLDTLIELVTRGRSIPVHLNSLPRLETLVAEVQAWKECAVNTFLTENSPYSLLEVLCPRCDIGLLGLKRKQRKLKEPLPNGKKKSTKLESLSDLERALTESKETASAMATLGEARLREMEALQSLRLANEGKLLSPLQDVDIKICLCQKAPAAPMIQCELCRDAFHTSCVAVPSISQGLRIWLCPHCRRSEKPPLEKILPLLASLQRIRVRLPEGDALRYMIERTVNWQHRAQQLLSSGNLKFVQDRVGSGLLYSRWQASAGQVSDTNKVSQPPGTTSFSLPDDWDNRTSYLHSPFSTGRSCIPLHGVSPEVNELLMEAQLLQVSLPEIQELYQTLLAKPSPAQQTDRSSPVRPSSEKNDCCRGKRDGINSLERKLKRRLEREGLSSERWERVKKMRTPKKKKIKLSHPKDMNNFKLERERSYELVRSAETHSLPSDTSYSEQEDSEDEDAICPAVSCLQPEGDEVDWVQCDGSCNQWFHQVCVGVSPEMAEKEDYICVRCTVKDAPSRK
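Inhibition is measured as reduced NADH fluorescence generation from FDH coupling to formaldehyde release. Truncated KDM5BΔAP at 200 nM final acts on H3K4me3 peptide (12.5 µM in substrate mix) in pH 7.5 HEPES buffer with Tween-20, 30 min, room temperature.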
Starred values were filed as active, the others as inactive; i = inactive. The sample as a whole holds a higher share of hits than the screen did. Potency means the concentration at half of the fitted maximal effect.

SMILES	KDM5B inh
COc1ccccc1-c1ccnc(-c2nnc(C)n2CCN2CCOCC2)c1	39.8µM*
CNC(=O)c1cccc(-c2cnc3[nH]cc(CC(=O)NCc4cccs4)c3c2)c1	i
COc1ccc(NC2=N[C@H]3[C@@H](O)[C@H](O)C[C@H](C(=O)NCc4ccccc4OC)[C@H]3S2)cc1	i
Fc1ccc(NN=C2c3ccccc3-c3ccccc32)c(F)c1	i
Cc1ccccc1C(=O)N1CCC(N2CCCCCC2=O)CC1	20µM*
CC(C)c1ccc(CN(C)C(C)C(=O)NCc2cccs2)cc1 (stereo not drawn)	i
COc1ccc(-c2ccc3nnc(CNC(=O)CNC(=O)c4ccccc4)n3n2)cc1	28.2µM*
CCN(CC)C(=O)c1c(C)sc2ccn(Cc3ccc(F)cc3)c(=O)c12	25.1µM*
O=C1Nc2ccc(-c3ccco3)cc2C(=O)N2CCN(C(=O)c3ccccc3)C[C@H]12	35.5µM*
O=C(NC1CC1)C(=O)N1CCN(C(=O)c2cc3ccccc3[nH]2)CC1	i
O=C(NCc1nnc2ccc(-c3ccc(F)cc3)nn12)c1cc(Cl)ccc1F	25.1µM*
CCn1ccc(C(=O)N2C[C@@H](COC)[C@H](c3nc(C)no3)C2)n1	i
NC(=O)c1c(NC(=O)CN2CCN(C(=O)C3CC3)CC2)sc2c1CCC2	i
COc1ccc(C(NC(=O)c2cccc(OC(F)F)c2)C2CC(O)C2)cn1 (stereo not drawn)	i
Clc1ccc(CN2CCc3ccccc3C2)cc1	i
Cc1ccc2oc(C(=O)NCC3(c4ccccc4)CC3)cc(=O)c2c1	i
Cc1nn(CC(=O)NCCOc2ccccc2)c(=O)c2ccccc12	i
CC(C)NC(=O)c1cc(-c2ccc(Cl)nc2)nc2c1cnn2C	56.2µM*
Cc1ccc(CCNC(=O)c2cc(-c3ccc(Cl)cc3)n[nH]2)cc1	i
Cc1ccc(NC(=O)Cn2ccn3nc(-c4ccccc4)c(CO)c3c2=O)cc1F	i
CN(C)c1ccc(-c2nc(C3CCOC3)no2)cc1 (stereo not drawn)	i
CN(C)C(=O)c1cccnc1-c1ccc(S(C)(=O)=O)cc1	i
CN1CCN(C(=O)Cn2ccc3c(Cl)cccc32)CC1	i
COC(=O)/C(C#N)=C\c1cccc(Oc2ccc(Cl)cc2)c1	i
Cc1ccc(C2C(c3ccccc3)=C(O)C(=O)N2Cc2ccccc2)cc1 (stereo not drawn)	i
SMILES	KDM5B inh
C=CCNC(=O)c1cnn(-c2ccc(C(F)(F)F)cn2)c1C(F)(F)F	i
Cc1nc2c(c(-c3ccc(Cl)cc3)n1)CN(C(=O)c1cccnc1)CC2	i
CCNc1oc(/C=C/c2cccc(OC)c2)nc1C#N	i
Cc1nc(-c2cccc(Cl)c2)n(CC(=O)Nc2ccc(C(F)(F)F)cc2)c(=O)c1CCO	i
O=C(CSc1nnc(-c2cccc(Cl)c2)o1)Nc1ccc2c(c1)OC1(CCCCC1)O2	i
Cc1cccc(OC[C@H]2C[C@@H](NC(=O)C3CCCC3)[C@H](O)[C@@H]2O)n1	i
Cc1cc(NC(=O)CN2CCN(C(=O)c3cc(Cl)ccc3F)CC2)no1	i
Cc1ccccc1C(=O)N1CCc2[nH]nc(C(=O)NCCCc3ccccc3)c2C1	i
CN1CC(=O)N(C2CCCNCC2)Cc2c1ncnc2N1CCCCCC1 (stereo not drawn)	i
CCC(=O)N1Cc2ccccc2CC2(CCCN(Cc3cccnc3)C2)C1 (stereo not drawn)	i
CCOc1ccccc1Oc1c(C)oc2cc(OCC(=O)OC(C)(C)C)ccc2c1=O	i
COc1cc(CC(=O)OC(C)c2ccc(F)cc2)cc(OC)c1OC (stereo not drawn)	i
CC1Cc2cc(C(=O)Nc3cccc(-c4nnc5n4CCCCC5)c3)ccc2N1S(C)(=O)=O (stereo not drawn)	i
CCCNC(=O)Cc1ccc(N(Cc2ccc(C)cc2)C(=O)c2ccco2)cc1	i
CN(Cc1cccs1)C(=O)c1ccc(S(C)(=O)=O)cc1	i
CC(C)(CC(=O)O)CC(=O)N1C[C@@H]2C[C@H](C1)c1ccc(-c3cc4ccccc4s3)c(=O)n1C2	i
Cc1oc2ccn(Cc3ccc(F)cc3)c(=O)c2c1C(=O)O	i
S=C(NCc1cccc(Cl)c1)NCc1cccs1	i
Cc1nc(NC(=O)C2c3ccccc3C(=O)N(C3CCCC3)C23CCCC3)sc1C (stereo not drawn)	22.4µM*
CN(C)CCNC(=O)c1nc2nc(-c3ccccc3)c(-c3ccncc3)cc2n1C	22.4µM*
CCn1ncc(CN2CCCCCNC(=O)CC2c2ccccc2)c1C (stereo not drawn)	i
CC(OC(=O)c1cccc(O)c1)C(=O)NC(=O)NC1CCCC1 (stereo not drawn)	i
O=c1cc(N2CCOCC2)oc2c(-c3ccc(F)c(Cl)c3)nccc12	20µM*
O=C(NCCSCc1ccsc1)C1CCC1	i
Cc1ccc(C(=O)/C(=C/c2ccc(F)cc2)c2nc3ccccc3o2)cc1	i
SMILES	KDM5B inh
O=C(N1CCC(c2n[nH]c(=O)n2Cc2ccc(F)cc2)CC1)C1(c2ccccc2)CC1	i
CCN(CC)C(=O)c1cccc(NC(=O)c2cnc3ccccc3n2)c1	i
O=C(Nc1ncc(-c2ccccc2)c2c1OCC2)c1ccncc1	i
Cc1cc(C)c(NS(=O)(=O)c2c(C)cc(N3C(=O)CCS3(=O)=O)cc2C)c(Cl)c1	i
O=c1cc(-c2ccccn2)oc2c(NC3CCOCC3)nccc12	31.6µM*
O=c1cc(N2CCOCC2)oc2c(NCc3ccc(F)cc3)nccc12	35.5µM*
CC(=O)NCc1ccc(-c2csc(Nc3ccc(F)cc3)n2)o1	i
O=C(NC1CC1)C1c2ccccc2C(=O)N(C2CCCCC2)C12CCCCC2 (stereo not drawn)	i
Cc1nc(CN2CC3(CCN(C)C3)c3cc(C(=O)Nc4ccc(F)cc4)ccc32)cs1 (stereo not drawn)	25.1µM*
O=C(NC1CC1)c1cnn2ncccc12	31.6µM*
COc1ccccc1CC(=O)NCc1nnc2ccc(-c3ccccc3)nn12	i
N#Cc1cccc(CN2C3CCC2CN(C(=O)c2ccncc2)C3)c1	i
CCCNC(=O)Cc1ccc(N(Cc2ccccc2)C(=O)c2ccco2)cc1	i
CNC(=O)c1ccn2nccc2c1	i
Brc1ccccc1NC1C2CC3CC(C2)CC1C3 (stereo not drawn)	i
O=c1n(-c2ccc(F)cc2F)nc2n1CCN([S+](=O)([O-])c1cccc(C(F)(F)F)c1)C2	i
Cc1nc2cc(NC(=O)c3ccc(Cl)c(Cl)c3)ccc2o1	i
CS(=O)(=O)N1CCCC(C(=O)NCCc2cccnc2)CCNC(=O)CC1 (stereo not drawn)	i
COc1ccc(NC(=O)Nc2ccc(C)n(CC(=O)N3CCCC(C)C3)c2=O)cc1 (stereo not drawn)	i
COc1cccc(-c2ccc(N3CCCCCC3)nn2)c1OC	i
CCN(CC(=O)N1c2ccccc2SCC1c1ccccc1)Cc1nc2ccccc2c(=O)[nH]1 (stereo not drawn)	i
COc1ccc(C2CC(=O)Nc3nc(C)[nH]c(=O)c32)cc1OC (stereo not drawn)	i
